Laboratory results as given in PubChem BioAssay (Tox21).
Inconclusive results are not listed. Where a structure was tested more than once in an assay, its records may differ in their call. Active and inactive are the calls of the source. Unless noted, calls come from the whole dose curve; as a rule, active = well fitted curve in the direction sought with a large enough effect in the repeat runs; inconclusive = weak or mixed curves; inactive = no such curve, though single readings can be large; an effect the other way counts as inactive or inconclusive.

Assays:
[1] = qHTS assay to identify small molecule agonists of the estrogen receptor alpha (ER-alpha) signaling pathway in the presence of an antagonist - cell viability counter screen (AID 1259386);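 note: cells exposed to compounds for 22 h at 37 °C before the viability read; nearly all actives have a fitted effect of over 30% in size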; note: potency is the fitted concentration of half-maximal effect
In short: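 Using estrogen-depleted VM7Luc4E2 cells, the 15-concentration compound series was applied together with 10.0nM ICI-182,780 and incubated 22hr at 37C/5% CO2. Cell viability was then scored by CellTiter-Fluor.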

[2] = biological target: Progesterone receptor (Homo sapiens) (UniProt P06401); experiment: qHTS assay to identify small molecule antagonists of the progesterone receptor (PR) signaling pathway (AID 1346795; active = well fitted inhibition curve with a large enough effect in the signal ratio in the repeat runs, not every such curve was filed as active; the % refers to the signal ratio; note: potency is the fitted concentration of half-maximal effect)
Chain of Progesterone receptor (Homo sapiens) (P06401 whole entry, looked up): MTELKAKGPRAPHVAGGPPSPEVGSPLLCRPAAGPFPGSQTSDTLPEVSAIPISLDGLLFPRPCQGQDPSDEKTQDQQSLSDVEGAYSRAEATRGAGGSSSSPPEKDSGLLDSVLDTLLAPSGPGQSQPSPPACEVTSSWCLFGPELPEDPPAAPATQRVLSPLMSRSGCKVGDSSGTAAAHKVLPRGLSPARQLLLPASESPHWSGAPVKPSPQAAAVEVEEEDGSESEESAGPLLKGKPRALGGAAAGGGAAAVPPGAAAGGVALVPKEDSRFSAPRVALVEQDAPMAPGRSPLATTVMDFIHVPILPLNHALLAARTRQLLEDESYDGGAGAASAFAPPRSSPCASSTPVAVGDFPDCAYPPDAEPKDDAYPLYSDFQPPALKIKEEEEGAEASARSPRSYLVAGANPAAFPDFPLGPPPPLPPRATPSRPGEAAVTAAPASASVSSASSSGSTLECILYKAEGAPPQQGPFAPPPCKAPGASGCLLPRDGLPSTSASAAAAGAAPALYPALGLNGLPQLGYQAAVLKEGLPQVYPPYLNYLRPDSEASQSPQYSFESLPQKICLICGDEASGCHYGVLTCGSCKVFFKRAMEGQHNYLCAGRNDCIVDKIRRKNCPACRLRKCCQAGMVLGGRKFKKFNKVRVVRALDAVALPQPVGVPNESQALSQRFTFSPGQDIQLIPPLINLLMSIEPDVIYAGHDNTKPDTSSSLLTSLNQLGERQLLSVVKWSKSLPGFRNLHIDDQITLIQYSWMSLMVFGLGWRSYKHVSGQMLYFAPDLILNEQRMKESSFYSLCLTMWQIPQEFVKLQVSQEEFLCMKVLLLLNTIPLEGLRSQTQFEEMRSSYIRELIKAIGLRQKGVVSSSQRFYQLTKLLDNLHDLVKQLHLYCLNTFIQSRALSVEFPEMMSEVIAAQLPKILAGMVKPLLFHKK
In short: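 After 6 hr plating at 37C in 2% stripped-serum medium, PR-UAS-bla HEK293T cells got compounds, then 1 nM R5020. Sixteen hours later, LiveBLAzer substrate was applied for 2 hr at room temperature and fluorescence was recorded.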

[3] = qHTS assay to identify small molecule antagonists of the progesterone receptor (PR) signaling pathway - cell viability counter screen (AID 1346798); note: nearly all actives have a fitted effect of over 50% in size; note: potency is the fitted concentration of half-maximal effect
In short: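 Viability was determined by ATP-based luminescence (CellTiter-Glo) in PR-UAS-bla HEK293T cells cultured in 2% charcoal-stripped serum and incubated 16 hr with compounds under R5020 stimulation.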

[4] = qHTS assay to identify small molecule agonists of the progesterone receptor (PR) signaling pathway - cell viability counter screen (AID 1346799; calls by dose curve; note: nearly all actives have a fitted effect of over 45% in size; note: potency is the fitted concentration of half-maximal effect)
In short: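 Viability was scored by ATP luminescence (CellTiter-Glo, 30 min, room temperature) in the same wells used for the reporter readout, after 16 hr compound exposure of PR-UAS-bla HEK293T cells.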

[5] = qHTS assay to identify small molecule antagonists of the TGF-beta/Smad signaling pathway - cell viability counter screen (AID 1346824); note: nearly all actives have a fitted effect of over 50% in size
In short: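 SBE-bla HEK 293T cells, incubated overnight, then compound plus 0.25 ng/mL TGF-beta1 (stock added) for 5 hr at 37 C. Viability was read in the same wells by CellTiter-Glo luminescence after 30 min at room temperature.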

[6] = qHTS assay to identify small molecule agonists of the TGF-beta/Smad signaling pathway - cell viability counter screen (AID 1346829); note: top concentration of the series differs between compounds; nearly all actives have a fitted effect of over 45% in size
In short: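 Cytotoxicity counter screen: CellTiter-Glo luminescence (30 min, room temperature) measured in the SBE-bla HEK 293T reporter wells after 5 hr compound treatment at 37 C and the 2 hr substrate step.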

[7] = qHTS assay to identify small molecule agonists of the TGF-beta/Smad signaling pathway (AID 1346859; active = well fitted activation curve with a large enough effect in the signal ratio in the repeat runs, not every such curve was filed as active; the % refers to the signal ratio; note: potency is the fitted concentration of half-maximal effect; for activation: series mostly up to about 77 µM)
In short: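 Dual-wavelength fluorescence (460/530 nm emission) quantified beta-lactamase expression under the Smad binding element in HEK 293T cells following 5 hr compound treatment at 37 C.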

[8] = biological target: Thyrotropin-releasing hormone receptor (Homo sapiens) (UniProt P34981); experiment: qHTS assay to identify small molecule antagonists of the thyrotropin-releasing hormone receptor (TRHR) signaling pathway (AID 1346877; active = well fitted inhibition curve with a large enough effect in the repeat runs, not every such curve was filed as active; note: series mostly up to about 51 µM)
Chain of Thyrotropin-releasing hormone receptor (Homo sapiens) (P34981 whole entry, looked up): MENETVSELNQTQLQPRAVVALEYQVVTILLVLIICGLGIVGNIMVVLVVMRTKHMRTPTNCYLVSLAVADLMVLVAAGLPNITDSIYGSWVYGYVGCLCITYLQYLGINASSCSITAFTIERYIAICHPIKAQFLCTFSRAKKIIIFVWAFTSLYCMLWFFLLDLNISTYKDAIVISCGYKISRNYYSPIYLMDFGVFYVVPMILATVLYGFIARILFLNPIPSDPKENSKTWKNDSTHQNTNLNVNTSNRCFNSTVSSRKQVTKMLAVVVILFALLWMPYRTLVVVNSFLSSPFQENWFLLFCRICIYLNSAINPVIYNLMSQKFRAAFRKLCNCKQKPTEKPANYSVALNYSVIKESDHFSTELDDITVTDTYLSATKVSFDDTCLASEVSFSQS
In short: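 Calcium signal in dye-loaded TRHR/HEK293 cells; compounds added 5 min before TRH (1 nM final); fluorescence monitored 3 min at 1 s steps.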

[9] = biological target: Thyrotropin-releasing hormone receptor (Homo sapiens) (UniProt P34981); experiment: qHTS assay to identify small molecule agonists of the thyrotropin-releasing hormone receptor (TRHR) signaling pathway (AID 1346891; calls by dose curve;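 note: HEK293 cells expressing TRHR with calcium dye readout; series mostly up to about 58 µM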)
In short: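 Kinetic fluorescence (3 min, 1 s intervals) reported intracellular calcium after compound transfer onto TRHR-Hek293 cells pre-loaded with dye for 2 h at 37 °C.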

[10] = biological target: Progesterone receptor (Homo sapiens) (UniProt P06401); experiment: qHTS assay to identify small molecule agonists of the progesterone receptor (PR) signaling pathway (AID 1346784; calls by dose curve; note: nearly all actives have a fitted effect of over 30% in size)
In short: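 The screen uses PR-UAS-bla HEK 293T cells in charcoal-stripped serum (2%). Compounds are applied for 16 hr at 37C after a 6 hr pre-incubation, and reporter activity is detected with a FRET beta-lactamase substrate after 2 hr at room temperature.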

Measured: Potency

O=C(O)c1ccc(O)cc1O
not listed: [10]
inactive: all other assays above

CCC(C)(C)C(=O)O
not listed: [10]
inactive: all other assays above

CCCCCCCC(=O)OCCCCCC
not listed: [8] | [10]
inactive: all other assays above

Cc1cccc(C)c1NC(=O)c1cc(S(N)(=O)=O)c(Cl)cc1O
not listed: [10]
inactive: all other assays above

O=C1[C@@H]2[C@H]3CC[C@H](C3)[C@@H]2C(=O)N1CCCCN1CCN(c2ncccn2)CC1
not listed: [8] | [9] | [10]
inactive: all other assays above

COC(=O)Nc1nc2ccc(C(=O)C3CC3)cc2[nH]1
inactive: [1] | [10] | [5] | [6] | [7]

Cc1c(C2(c3cc(Br)c(O)c(Br)c3C)OS(=O)(=O)c3ccccc32)cc(Br)c(O)c1Br
inactive: [10] | [6] | [7] | [8] | [9]
active: [1] 13.3 µM | [3] 18.8 µM

CCCCCCCCCCCCCCCCCC(=O)OCC(CC)CCCC (stereo not given)
not listed: [8] | [9] | [10]
inactive: all other assays above

O=C(c1ccccc1)C1CCC1
not listed: [2] | [4] | [8]
inactive: all other assays above

Cc1ccc(N(CCO)CCO)cc1
not listed: [8] | [9] | [10]
inactive: all other assays above

CCN(CC)CC(=O)Nc1c(C)cccc1C(=O)OC
not listed: [8] | [9] | [10]
inactive: all other assays above

Cc1cc([N+](=O)[O-])ccc1N
inactive: [10] | [4] | [5] | [6] | [7]
active: [1] 47.9 µM

CC(C)COC(=O)c1ccc(O)cc1
not listed: [2] | [4] | [8]
inactive: all other assays above

COc1cc(C(C)=O)ccc1OCCCN1CCC(c2noc3cc(F)ccc23)CC1
not listed: [10]
inactive: all other assays above

N[C@@H](Cc1cc(I)c(O)c(I)c1)C(=O)O
not listed: [8] | [10]
inactive: all other assays above

O[C@@H](CNC[C@H](O)[C@H]1CCc2cc(F)ccc2O1)[C@@H]1CCc2cc(F)ccc2O1
inactive: [1] | [5] | [6] | [7]
active: [2] 26.6 µM | [3] 29.8 µM | [4] 29.8 µM

O=C(O)c1cc(Cl)cc(Cl)c1O
not listed: [10]
inactive: all other assays above

Nc1ccc(NC(=O)c2ccc(N)cc2)cc1
active: [4] 54.5 µM
not listed: [8] | [10]
inactive: all other assays above

CCCCCCCCCCCCCCCC(=O)OCC
not listed: [10]
inactive: all other assays above

CN1CCCN(C(c2ccccc2)c2ccc(Cl)cc2)CC1 (stereo not given)
active: [2] 21.1 µM | [3] 15 µM | [4] 13.3 µM
inactive: [10] | [5] | [6] | [7]

CCCCC[C@H](O)/C=C/[C@H]1[C@H](O)CC(=O)[C@@H]1C/C=C\CCCC(=O)O
not listed: [4] | [7] | [10]
inactive: all other assays above

COc1ccc2nc(S(=O)Cc3ncc(C)c(OC)c3C)[nH]c2c1 (stereo not given)
inactive: [5] | [6] | [7] | [8] | [9]
48 µM (active) and inactive: [1]

CCCCCCCCCCCSCC(=O)O
active: [4] 21.7 µM
not listed: [2] | [10]
inactive: all other assays above

Oc1cccc2[nH]ccc12
not listed: [4] | [10]
inactive: all other assays above

COc1ccc(-c2cc(=S)ss2)cc1
inactive: [5] | [6] | [7] | [8] | [9]
active: [3] 15 µM

c1ccc(CCCc2ccncc2)cc1
inactive: [1] | [5] | [6] | [7] | [8] | [9]

O=S(=O)(O)CO
not listed: [4] | [10]
inactive: all other assays above

Nc1nc(-c2ccc([N+](=O)[O-])cc2)cs1
not listed: [2] | [4] | [10]
inactive: all other assays above

O=C(O)CN1C(=O)c2cccc3cccc(c23)C1=O
not listed: [2] | [10]
inactive: all other assays above

CCOC(=O)c1ccc(NC(=O)CN2CCCCC2)cc1
inactive: [1] | [3] | [5] | [6] | [7]

CCOC(=O)c1c(N)sc2c1CCN(Cc1ccccc1)C2
active: [7] 7.56 µM
not listed: [1] | [5]
inactive: all other assays above

c1ccc(CNc2ncnc3c2ncn3C2CCCCO2)cc1 (stereo not given)
inactive: [1] | [2] | [3] | [5] | [6] | [7]

O=C1NC(=O)c2cccc3cccc1c23
not listed: [2] | [10]
inactive: all other assays above

COc1ccc(-c2cc(C(F)F)nn2-c2ccc(S(N)(=O)=O)cc2)cc1F
inactive: [1] | [4] | [5] | [6] | [8] | [9]

CC(CN(CCN(CC(C)OCCO)CC(C)OCCO)CC(C)OCCO)OCCO (stereo not given)
not listed: [1] | [4]
inactive: all other assays above

O=C(O)CCCc1c[nH]c2ccccc12
not listed: [4] | [7] | [10]
inactive: all other assays above

CC1CCc2nccnc21 (stereo not given)
not listed: [4] | [8] | [10]
inactive: all other assays above

CC[C@H]1OC(=O)[C@H](C)[C@@H](O[C@H]2C[C@@](C)(OC)[C@@H](O)[C@H](C)O2)[C@H](C)[C@@H](O[C@@H]2O[C@H](C)C[C@H](N(C)C)[C@H]2O)[C@](C)(O)C[C@@H](C)CN(C)[C@H](C)[C@@H](O)[C@]1(C)O
inactive: [2] | [3] | [5] | [6] | [7] | [9]

CC(C)C(O)C(C)(C)CO (stereo not given)
not listed: [2] | [4] | [10]
inactive: all other assays above

CC(=O)C(=O)CC(C)C
not listed: [2] | [3] | [10]
inactive: all other assays above

CO[C@@H]1[C@@H](OC)[C@H](C)[C@@](O)(CC(=O)O)O[C@H]1[C@H](C)[C@H]1O[C@@]2(CC[C@@](C)([C@H]3CC[C@@](C)([C@@H]4O[C@@H]([C@H]5O[C@](C)(O)[C@H](C)C[C@@H]5C)C[C@@H]4OC4C[C@H](OC)[C@@H](OC)[C@H](C)O4)O3)O2)C[C@H](O)[C@H]1C (stereo not given in full)
active: [1] 2.37 µM | [2] 10.6 µM | [3] 18.8 µM
not listed: [4] | [10]
inactive: all other assays above

C[C@@H]1[C@H](O)[C@@H](C)/C=C/C=C\C=C\C=C\C=C\C=C\C=C\[C@H](O[C@@H]2O[C@H](C)[C@@H](O)[C@H](N)[C@@H]2O)C[C@@H]2O[C@](O)(C[C@@H](O)C[C@@H](O)[C@H](O)CC[C@@H](O)C[C@@H](O)CC(=O)O[C@H]1C)C[C@H](O)[C@H]2C(=O)O (stereo in doubt)
inactive: [5]

CC(CCc1ccc(O)cc1)NCCc1ccc(O)c(O)c1 (stereo not given)
not listed: [1] | [8] | [10]
inactive: all other assays above

COc1cc(S(=O)(=O)Nc2ccccc2)c(OC)cc1N
not listed: [4] | [10]
inactive: all other assays above

COC(=O)C1=C(C)NC(C)=C(C(=O)OC(C)(C)CN(C)CCC(c2ccccc2)c2ccccc2)C1c1cccc([N+](=O)[O-])c1 (stereo not given)
active: [2] 6.68 µM
inactive: [1] | [5] | [6] | [7] | [9]

Cc1ccc2c(c1[N+](=O)[O-])C(=O)c1ccccc1C2=O
inactive: [2] | [3] | [4] | [6] | [7]

CCCCCCCC/C=C\CCCCCCCC(=O)OCCO
not listed: [4] | [8] | [10]
inactive: all other assays above

COc1ccc(N)c([N+](=O)[O-])c1
not listed: [1]
inactive: all other assays above

Nc1cccc2c(N)cccc12
inactive: [5] | [6] | [7]
active: [1] 48.6 µM

CCN(CC)C(=O)/C(C#N)=C/c1cc(O)c(O)c([N+](=O)[O-])c1
inactive: [2] | [5] | [6] | [8] | [9]
active: [1] 26.6 µM

CC(C)Cc1ccc(CC(=O)O)cc1
active: [3] 29.8 µM
not listed: [2] | [4] | [10]
inactive: all other assays above

CC(C)OC(=O)c1ccccc1C(=O)OC(C)C
active: [3] 61.1 µM | [4] 43.3 µM
not listed: [2] | [10]
inactive: all other assays above

CNS(=O)(=O)c1cc(C(=O)N2CCC(CCN3C4CCC3CC(n3c(C)nc5ccccc53)C4)(c3cccc(F)c3)CC2)c(Cl)cc1F (stereo not given)
active: [3] 24.3 µM | [4] 5.45 µM
inactive: [1] | [5] | [6]

CC(=O)OCC(=O)[C@@]1(OC(C)=O)[C@@H](C)C[C@H]2[C@@H]3C[C@H](F)C4=CC(=O)C=C[C@]4(C)[C@@]3(F)[C@@H](O)C[C@@]21C
inactive: [1] | [4] | [5] | [6]

COc1cc(NC(C)CCCN)c2ncccc2c1 (stereo not given)
not listed: [1] | [4] | [10]
inactive: all other assays above

C1CCCCC1
not listed: [2] | [8] | [10]
inactive: all other assays above

COc1cc(NCc2ccc3nc(N)nc(N)c3c2C)cc(OC)c1OC
inactive: [10] | [3] | [4] | [7] | [8] | [9]

CCCCCCCCCCCCCOS(=O)(=O)O
inactive: [1] | [2] | [6] | [7]
